Several values for one entry are separate records, joined by “and”; a condition that tells them apart may be missing. Equal values may be shown once. Screen size: about 5,500 compounds; about 2,000 (36%) were called active. Inconclusive results (about 18%) are left out. Cut-off read from the data, not from the text of the source: active = normalized growth mostly below about 0.91 (no sharp cut-off); inconclusive = no clear call, values can overlap the other calls; inactive = mostly above about 0.92. Some of the results follow.
Test: chemical genetic growth profiling, strain panel (AID 1159580);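 note: tested at 20 µM; growth read once vehicle control cultures reached saturation at 30 °C; 1 = growth at the plate median or of vehicle wells; lower values mean less growth of the strain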
Settings: S. cerevisiae deletion strains, growth OD

Measured: normalized growth

COc1cnc(NS(=O)(=O)c2ccc(N)cc2)nc1
inactive: locus YAL021C, strain ccr4, hits give low values 1.01 | locus YAL026C, strain drs2, hits give low values 1 | locus YAL030W, strain snc1, hits give low values 1.01 | locus YBL061C, strain skt5, hits give low values 0.994 | locus YBR009C, strain hhf1, hits give low values 1.01 | locus YBR021W, strain FUR4, hits give low values 1.02 | locus YBR023C, strain chs3, hits give low values 0.998 | locus YBR171W, strain sec66, hits give low values 0.993 | locus YBR229C, strain ROT2, hits give low values 0.956 | locus YBR231C, strain swc5, hits give low values 0.991 | locus YBR279W, strain paf1, hits give low values 0.993 | locus YCL011C, strain gbp2, hits give low values 1 | locus YCL016C, strain dcc1, hits give low values 0.983 | locus YCL029C, strain bik1, hits give low values 0.98 | locus YCL069W, strain vba3, hits give low values 1 | locus YCR088W, strain abp1, hits give low values 1 | locus YDL005C, strain med2, hits give low values 0.997 | locus YDL035C, strain GPR1, hits give low values 0.996 | locus YDL040C, strain nat1, hits give low values 1 | locus YDL074C, strain BRE1, hits give low values 0.988 | locus YDL101C, strain DUN1, hits give low values 0.98 | locus YDL134C, strain PPH21, hits give low values 1 | locus YDL185W, strain tfp1, hits give low values 0.962 | locus YDL192W, strain arf1, hits give low values 0.972 | locus YDR001C, strain nth1, hits give low values 0.997 | locus YDR069C, strain doa4, hits give low values 1.01 | locus YDR101C, strain arx1, hits give low values 0.983 | locus YDR137W, strain rgp1, hits give low values 0.996 | locus YDR159W, strain sac3, hits give low values 0.92 | locus YDR162C, strain NBP2, hits give low values 0.992 | locus YDR195W, strain ref2 0.984 | locus YDR297W, strain sur2, hits give low values 1.01 | locus YDR318W, strain mcm21, hits give low values 0.986 | locus YDR334W, strain swr1, hits give low values 0.998 | locus YDR335W, strain msn5, hits give low values 0.993 | locus YDR388W, hits give low values 0.985 | locus YDR392W, strain spt3, hits give low values 0.925 | locus YDR502C, strain sam2, hits give low values 0.987 | locus YEL003W, strain gim4, hits give low values 1 | locus YEL037C, strain rad23, hits give low values 0.999 | locus YEL061C, strain CIN8 (second series), hits give low values 1 | locus YEL061C, strain CIN8, hits give low values 0.979 | locus YER015W, strain faa2, hits give low values 1 | locus YER016W, strain bim1, hits give low values 0.998 | locus YER110C, hits give low values 0.969 | locus YER111C, strain swi4, hits give low values 1.01 | locus YER155C, strain BEM2 (second series), hits give low values 1.02 | locus YER155C, strain BEM2, hits give low values 1 | locus YER167W, strain BCK2, hits give low values 0.99 | locus YFR010W, strain ubp6, hits give low values 0.989 | locus YGL078C, strain dbp3, hits give low values 0.978 | locus YGL086W, strain mad1, hits give low values 0.985 | locus YGL167C, strain pmr1, hits give low values 0.993 | locus YGL173C, strain kem1, hits give low values 1.01 | locus YGL227W, strain vid30, hits give low values 1 | locus YGL240W, strain doc1, hits give low values 0.994 | locus YGL248W, strain PDE1, hits give low values 0.976 | locus YGL253W, strain hxk2, hits give low values 0.994 | locus YGR135W, strain pre9, hits give low values 0.988 | locus YGR229C, strain SMI1, hits give low values 1.01 | locus YGR252W, strain gcn5, hits give low values 0.949 | locus YHR013C, strain ard1, hits give low values 1 | locus YHR027C, strain rpn1, hits give low values 0.982 | locus YHR030C, strain SLT2, hits give low values 1 and 0.997 | locus YHR079C, strain IRE1 (second series), hits give low values 0.984 | locus YHR079C, strain IRE1, hits give low values 0.989 | locus YHR094C, strain hxt1, hits give low values 0.984 | locus YHR129C, strain ARP1, hits give low values 0.997 | locus YHR142W, strain chs7, hits give low values 1 | locus YHR200W, strain rpn10, hits give low values 0.969 | locus YIL066C, strain RNR3, hits give low values 0.978 | locus YIL073C, strain SPO22, hits give low values 0.999 | locus YIL125W, strain kgd1, hits give low values 0.974 | locus YIR030C, strain dcg1, hits give low values 0.982 | locus YJL092W, strain hpr5, hits give low values 1 | locus YJL095W, strain BCK1 (second series), hits give low values 0.988 | locus YJL095W, strain BCK1, hits give low values 0.983 and 1.01 | locus YJL115W, strain asf1, hits give low values 0.993 | locus YJL129C, strain trk1, hits give low values 0.986 | locus YJL134W, strain LCB3, hits give low values 0.995 | locus YJL154C, strain vps35, hits give low values 1 | locus YJL164C, strain tpk1, hits give low values 0.981 | locus YJL166W, strain qcr8, hits give low values 1.01 | locus YJL168C, strain set2, hits give low values 0.982 | locus YJL187C, strain SWE1 (second series), hits give low values 0.965 | locus YJR043C, strain POL32, hits give low values 0.992 | locus YJR066W, strain TOR1, hits give low values 0.934

Reference: PubChem BioAssay AID1159580 (chemical genetic matrix, 2015)
